Source: article PMC5836133, “The intracellular immune receptor Rx1 regulates the DNA-binding activity of a Golden2-like transcription factor”
The full ranking holds about 16,000 sequences; the median of “e-score” is about -0.044, and the highest 2% start at about 0.38. For the sample, the highest values were picked, then their nearest neighbours and some sequences at random.

Target: T1, GST-NbGlk1(82-244) (Nicotiana benthamiana)
T1 chain: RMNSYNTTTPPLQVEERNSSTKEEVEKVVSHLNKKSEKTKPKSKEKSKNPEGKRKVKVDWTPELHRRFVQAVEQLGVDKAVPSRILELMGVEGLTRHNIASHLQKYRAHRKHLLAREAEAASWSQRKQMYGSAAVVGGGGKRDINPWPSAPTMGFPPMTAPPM
Assay: protein-binding microarray; NbGlk1 is a Golden2-like transcription factor of Nicotiana benthamiana; high values mean tight binding
Conditions: protein: recombinant; tags: GST (pTH6838); dsDNA, one strand shown

| Sequence | binding signal [E-score] |
| --- | --- |
| AATATACA | 0.21 ± 0.00993 |
| AAATAAAT | 0.24 ± 0.102 |
| AGATACCA | 0.204 ± 0.131 |
| AGATCTCC | 0.441 ± 0.0151 |
| AGATACCG | 0.364 ± 0.0644 |
| CAATCCGG | 0.328 ± 0.0049 |
| ACCGCAAT | 0.302 ± 0.00387 |
| CAAATTCG | 0.213 ± 0.1 |
| ACGTATCG | 0.2234 ± 0.00122 |
| AATTCTCA | 0.243 ± 0.0881 |
| ATGCGTAA | 0.21 ± 0.0884 |
| ATTCCGGA | 0.232 ± 0.0263 |
| ATTTCATC | 0.269 ± 0.0106 |
| AGATCGTC | 0.3356 ± 0.00264 |
| ATCTCTGA | 0.269 ± 0.143 |
| CAATCGAA | 0.202 ± 0.113 |
| AATCTCCC | 0.387 ± 0.0218 |
| AGATTTAG | 0.276 ± 0.0684 |
| AGAATCGC | 0.377 ± 0.00979 |
| ATCTTTCC | 0.218 ± 0.0881 |
| AAAGTAAT | 0.215 ± 0.0195 |
| ATAGGATC | 0.255 ± 0.0193 |

| Sequence | binding signal [E-score] |
| --- | --- |
| ATTCTGGA | 0.248 ± 0.0551 |
| AGGGGATC | 0.316 ± 0.0502 |
| CAATCCTA | 0.288 ± 0.0058 |
| ATTCCCCC | 0.37 ± 0.0231 |
| ATTTTACG | 0.213 ± 0.082 |
| AGATCTTG | 0.373 ± 0.0461 |
| ATTTCCCA | 0.329 ± 0.00415 |
| AAATTCCC | 0.294 ± 0.0591 |
| ATTCCATG | 0.229 ± 0.0434 |
| AGAGATCC | 0.346 ± 0.0193 |
| AACGGATT | 0.392 ± 0.0181 |
| CAATCCTG | 0.3281 ± 0.00274 |
| ACGGATCT | 0.265 ± 0.053 |
| AGGAATCG | 0.295 ± 0.0158 |
| AAGATCTA | 0.356 ± 0.00732 |
| ATTACGTC | 0.277 ± 0.0973 |
| ATATCAGG | 0.305 ± 0.00775 |
| ATTACTTA | 0.22 ± 0.00767 |
| ATTTCACC | 0.214 ± 0.151 |
| CAGATTTA | 0.276 ± 0.0107 |
| ATATCCTA | 0.416 ± 0.0447 |
| AATAAATC | 0.253 ± 0.0219 |

| Sequence | binding signal [E-score] |
| --- | --- |
| AATTCTGT | 0.223 ± 0.0117 |
| ATTGTGCG | 0.2 ± 0.0823 |
| AGATTACA | 0.477 ± 0.0126 |
| AAAAAATT | 0.204 ± 0.0566 |
| ATCTGTTC | 0.214 ± 0.0509 |
| AAGATTTC | 0.477 ± 0.00488 |
| AATCAACA | 0.259 ± 0.102 |
| AAGATTGT | 0.297 ± 0.0412 |
| AATCCAAG | 0.394 ± 0.00595 |
| ATCAGAAA | 0.272 ± 0.108 |
| AATCTCGT | 0.436 ± 0.0316 |
| AGCAGAAT | 0.255 ± 0.0466 |
| ATCAGATA | 0.311 ± 0.0291 |
| AGATATGG | 0.373 ± 0.0298 |
| ATAATCGA | 0.216 ± 0.00243 |
| ATTGCACG | 0.251 ± 0.046 |
| ATCCTTTG | 0.201 ± 0.0717 |
| ATCTATGA | 0.247 ± 0.0113 |
| AATATTAT | 0.211 ± 0.0854 |
| ATAGATCC | 0.21 ± 0.00109 |
| ATCCTGGA | 0.296 ± 0.0334 |
| CAATCGCA | 0.23 ± 0.0233 |

| Sequence | binding signal [E-score] |
| --- | --- |
| ATCTCCGG | 0.318 ± 0.0623 |
| AAGATTAT | 0.288 ± 0.039 |
| ATCCTACA | 0.298 ± 0.0179 |
| CACGGATA | 0.231 ± 0.0138 |
| ATATCCAC | 0.393 |
| CAATCCAA | 0.298 ± 0.0654 |
| ATCGATTA | 0.207 ± 0.0952 |
| ATTACACG | 0.268 ± 0.0173 |
| ATAGGAAT | 0.275 ± 0.0501 |
| ATTTTAGA | 0.221 ± 0.0235 |
| AGGAAATC | 0.4891 ± 0.000893 |
| AATCCTCA | 0.376 ± 0.0245 |
| ATATCCAA | 0.407 ± 0.00723 |
| AGGGAATC | 0.477 ± 0.0128 |
| ACGATATC | 0.444 ± 0.0119 |
| AATCACGG | 0.256 ± 0.0042 |
| AAAATATG | 0.218 ± 0.038 |
| ATCAGTGA | 0.218 ± 0.0932 |
| ATATAAAT | 0.276 ± 0.0236 |
| ATATATCG | 0.276 ± 0.0574 |
